Most compounds without a hit are left out; they make up all but 3.7% or so of the library.
Bead autofluor: counter-screen for toxin protease inhibitors: compound fluorescence; compound autofluorescence counterscreen, microsphere flow cytometry; stronger effect = higher value; fluorescence intensity (no concentration beside the values); 360,000 compounds, 3.1% hits; AID 624483; in the data active = fluorescence intensity above about 16000; inconclusive = no clear call, values can overlap the other calls
BoNT-A LC inh2: BoNT/A light chain protease inhibitors, primary screen, biochemical, flow cytometry, MLPCN library | multiplex microsphere protease substrate cleavage | Botulinum neurotoxin type A light chain protease (Clostridium botulinum A str. ATCC 3502) | inhibition, % at 10 µM | 360,000 compounds, 0.17% hits; also: plate controls were buffer without enzyme for full effect and enzyme alone for no effect
MazF activator: activators of E. coli MazEF toxin-antitoxin RNase, primary screen, biochemical, fluorescence, uHTS. FAM/BHQ RNA-DNA oligo cleavage fluorescence, 5 h. activation, % at 20 µM. 350,000 compounds, 0.32% hits. AID 504720, 2011; in the data active = activation above about 50%
BoNT F protease: BoNT/F light chain protease inhibitors, primary screen, biochemical, flow cytometry, MLPCN library | inhibition, % at 10 µM | AID 588497, 2011 | Botulinum neurotoxin type F light chain protease (Clostridium botulinum) | 360,000 compounds, 0.22% hits | Multiplex microsphere protease cleavage assay; in the data active = inhibition above about 35%, passing the limit was not always enough; inconclusive = no clear call, values can overlap the other calls; also: plate controls were buffer without enzyme for full effect and enzyme alone for no effect
Anthrax LF inh2: Bacillus anthracis LF protease inhibitors, primary screen, biochemical, multiplex microsphere, MLPCN library; multiplex microsphere protease cleavage assay; inhibition, % at 10 µM; 360,000 compounds, 0.12% hits; also: plate controls were buffer without enzyme for full effect and enzyme alone for no effect
Target sequence (P15917 whole entry, looked up): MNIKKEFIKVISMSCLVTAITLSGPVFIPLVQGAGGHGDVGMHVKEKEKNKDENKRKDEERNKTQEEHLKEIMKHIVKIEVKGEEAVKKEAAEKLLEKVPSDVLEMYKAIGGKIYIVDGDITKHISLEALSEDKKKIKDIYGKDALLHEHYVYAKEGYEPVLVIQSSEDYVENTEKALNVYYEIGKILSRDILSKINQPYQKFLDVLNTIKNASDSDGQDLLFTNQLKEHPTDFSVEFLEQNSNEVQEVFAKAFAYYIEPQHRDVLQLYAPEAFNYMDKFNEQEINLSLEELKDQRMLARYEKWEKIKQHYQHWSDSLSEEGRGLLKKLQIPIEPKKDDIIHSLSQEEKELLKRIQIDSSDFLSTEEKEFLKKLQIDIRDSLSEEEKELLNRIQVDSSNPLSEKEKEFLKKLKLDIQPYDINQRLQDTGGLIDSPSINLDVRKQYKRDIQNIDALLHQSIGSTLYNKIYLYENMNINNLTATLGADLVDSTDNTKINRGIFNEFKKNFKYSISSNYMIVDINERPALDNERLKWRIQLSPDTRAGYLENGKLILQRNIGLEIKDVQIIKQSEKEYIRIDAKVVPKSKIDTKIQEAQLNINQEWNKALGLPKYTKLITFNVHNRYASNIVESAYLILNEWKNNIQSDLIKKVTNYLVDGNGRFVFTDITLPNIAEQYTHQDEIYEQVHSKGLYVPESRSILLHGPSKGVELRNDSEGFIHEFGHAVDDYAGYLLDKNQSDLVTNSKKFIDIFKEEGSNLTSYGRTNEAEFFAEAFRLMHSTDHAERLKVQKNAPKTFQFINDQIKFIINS
BoNT-A LC CP1: BoNT/A light chain protease inhibitors, confirmation, biochemical, flow cytometry, cherry pick 1. shares compounds with BoNT F protease. multiplex microsphere protease assay. inhibition, % at 10 µM. 720 compounds, 3% hits. AID 602139, 2011; in the data active = inhibition above about 32%
BoNT-F LC CP1: BoNT/F light chain protease inhibitors, confirmation, biochemical, flow cytometry, cherry pick 1; shares compounds with BoNT F protease; multiplex microsphere protease cleavage assay; inhibition, % at 10 µM; 720 tested, under 10 active; AID 602140, 2011; call rule not given here
LF protease CP1: Bacillus anthracis LF protease inhibitors, confirmation, biochemical, multiplex microsphere, cherry pick 1; shares compounds with BoNT F protease; multiplex microsphere protease cleavage assay; inhibition, % at 10 µM; 720 tested, under 10 active; AID 602142, 2011; call rule not given here
The depositor's hits bear a star; u = inconclusive; x = no result given. Rule as the data show it, unless noted: active = inhibition above about 30%; inconclusive = no clear call, values can overlap the other calls; inactive = below that.

SMILES	Bead autofluor	BoNT-A LC inh2	MazF activator	BoNT F protease	Anthrax LF inh2	BoNT-A LC CP1	BoNT-F LC CP1	LF protease CP1
Cc1c(NS(=O)(=O)c2ccccc2)c(=O)n(-c2ccccc2)n1C	3689	1	4	-6	-3	x	x	x
CCOC(=O)CC1CCCCN1C(=O)c1ccc2nc(CCOC)oc2c1 (stereo not given)	5774	-2	3	-2	0	x	x	x
CCn1nc(C(=O)NCc2nnc3ccccn23)c2ccccc2c1=O	5341	1	4	2	-4	x	x	x
COc1ccccc1Cn1c(C)nc2ccccc21	4417	1	7	39*	-12	-1	-2	-1
Clc1ccc(C[n+]2csc3ccccc32)cc1	2210	0	-33	-6	-2	x	x	x
COc1cccc(C2CC(c3ccccc3)=NN2S(=O)(=O)c2ccc(C)cc2)c1OC (stereo not given)	32220*	39*	-25	55*	32*	14	-4	-8
CCCn1c(SCC(=O)c2c[nH]c3ccccc23)nnc1-c1ccncc1	4586	53*	20	-24	15	17	-9	17
CCC(=O)Nc1c(-c2ccccc2)c(=O)c2ccccc2n1C	4566	u	-1	u	-6	x	x	x
COc1ccc(NC(=O)N2CCCC(c3nc(-c4ccc(OC)cc4)no3)C2)cc1 (stereo not given)	2742	0	6	-1	-1	x	x	x
CS(=O)(=O)N1CCc2cc(C(=O)N3CCN(c4ccccc4F)CC3)ccc21	6024	-1	-26	-8	0	x	x	x
Cc1ccccc1OC(=O)CCC(=O)OCCCC(F)(F)C(F)(F)F	8375	-2	-6	-18	-2	x	x	x
O=C(Nc1cccc(Cl)c1)Nc1nnc([C@H]2C[C@H](O)[C@@H](CO)O2)s1	2901	0	x	-2	-3	x	x	x
Cc1ccnc(N(C(=O)c2cccs2)C(=O)c2cccs2)c1	3400	-2	6	-1	4	x	x	x
COc1ccccc1N1CCN(C(c2cc3ccc(C)cc3[nH]c2=O)c2nnnn2C2CCCC2)CC1 (stereo not given)	14791	4	-2	5	-8	x	x	x
O=[N+]([O-])c1cccc(-c2cc3cccc[n+]3cc2-c2cccc([N+](=O)[O-])c2)c1	2443	-1	5	-6	2	x	x	x
CCS(=O)(=O)N1N=C(c2cccc(NS(C)(=O)=O)c2)CC1c1ccccc1 (stereo not given)	25649*	94*	-117	30	44*	-6	x	-8
COc1ccncc1-c1csc(C(O)c2ccccc2)n1 (stereo not given)	3780	0	x	0	4	x	x	x
O=C(Nc1cccc(O)c1)c1cccc(S(=O)(=O)Nc2cccc(O)c2)c1	3622	4	6	-20	-3	0	-4	-2
O=C(NCCc1ccccc1)c1ccccc1F	2007	-1	0	-9	1	x	x	x
CCn1c(SCC(=O)Nc2ccc(C)cc2)nc(O)cc1=O	3877	3	0	42*	10	0	6	6
Cc1cc2cc(CNC(=O)Cc3ccc([N+](=O)[O-])cc3)ccc2n1C	2033	77*	6	-85	-64	2	-10	-3
CN(Cc1ccc(F)cc1)C(=O)CNC(=O)C1CCCCC1	5632	1	3	10	1	x	x	x
COCCNc1nnc(SCC(=O)c2c[nH]c3ccccc23)s1	5036	52*	11	-19	17	10	-14	13
Cc1cc2cc(CNC(=O)CCC(=O)O)ccc2n1C	2670	-2	5	-4	-1	0	-1	1
COc1c(C)cc(Br)cc1C(=O)Nc1ccccc1C	4677	-1	-326	-3	-2	x	x	x
SMILES	Bead autofluor	BoNT-A LC inh2	MazF activator	BoNT F protease	Anthrax LF inh2	BoNT-A LC CP1	BoNT-F LC CP1	LF protease CP1
CSc1nnc2c(n1)c(C)nn2-c1cccc(C)c1	6571	69*	-5	10	53*	33*	4	20
CC(Cc1cccnc1)NC(=O)c1cc(COc2ccc(F)cc2Cl)on1 (stereo not given)	5704	0	-13	-10	10	x	x	x
CCOc1ccccc1OCC(=O)Nc1nnc(COC)s1	u	u	0	53*	u	0	-6	-3
COc1ccc(C(=O)NCc2ccc3[nH]c(C)cc3c2)cc1OC	3032	65*	1	-45	-4	0	-4	3
Cc1oc(C)c(S(=O)(=O)NCc2cccs2)c1C(=O)O	4495	u	3	u	38*	0	-3	2
CCC/C(C(=O)NCCO)=C1/c2ccccc2C(=O)N1c1ccccc1	4140	0	-4	4	2	x	x	x
C#CCOCCOCCOCCNc1nc(N2CCN(C(=O)CCCCCCCCCCNC(=O)Cn3cc(C[C@@H](C)O)nn3)CC2)nc(N2CCN(C(=O)CCCCCCCCCCNC(=O)[C@H](CCCCN)n3cc(CCCC(=O)O)nn3)CC2)n1	3690	0	2	-20	-10	x	x	x
Cc1ccsc1/C=C/C1=Cc2c(sc(NC(=O)CSc3n[nH]c(N)n3)c2C#N)C(C)(C)C1	18756*	44*	11	24	33*	21	1	12
CCOc1ccc(C2c3[nH]c4ccccc4c3C[C@H]3C(=O)N(C4CC4)CC(=O)N23)cc1OC (stereo not given in full)	3864	-1	-4	-2	-5	x	x	x
Clc1ccc(C2=C3CCCCn4c(-c5ccccc5)c[n+](c43)C2)cc1	2892	7	16	-69	-11	x	x	x
CC1(C)CC(NC(=O)c2cccc([N+](=O)[O-])c2)CC(C)(C)N1	3713	0	3	1	30*	0	-6	-3
Cc1c(C(=O)O)sc2nc(-c3cccs3)cc(C(F)(F)F)c12	3107	-7	-11	-17	-2	-2	-1	-2
CCCC(NC(=O)C(C)N1CCN(S(=O)(=O)c2ccccc2)CC1)c1ccccc1 (stereo not given)	x	x	6	x	x	x	x	x
CCCCN(C(=O)C(C)Oc1ccc(Cl)cc1)c1c(N)n(CCCC)c(=O)[nH]c1=O (stereo not given)	5589	2	-4	5	-1	x	x	x
Cc1ccc(-c2[nH]nc3c2C(c2ccsc2)C(C#N)=C(N)O3)cc1 (stereo not given)	9623	-1	-9	-9	-13	x	x	x
CCn1c(=O)cc(SCC(=O)N2CCC(C)CC2)c2ccccc21	15393	u	-2	4	0	x	x	x
Cc1ccccc1-c1nc(CN2CCC(C(=O)NC3CCCCC3)CC2)c(C)o1	5193	0	9	5	-1	x	x	x
CC(=O)Oc1ccc(C(=O)Nc2cccc(C(=O)Nc3ccccc3C(=O)O)c2)cc1	3027	-1	4	0	2	x	x	x
Cc1ccc(C(=O)Nc2ccccc2C(=O)O)cc1S(=O)(=O)Nc1ccc(Br)cc1	x	x	-6	x	x	0	-7	2
CCOc1ccccc1-n1c(SCC(=O)N2CCCC2)nnc1-c1ccc(O)cc1	10502	-1	-11	-1	0	x	x	x
